This note sets out measurements from ChEMBL document CHEMBL4513216, “Probing the Open Global Health Chemical Diversity Library for Multistage-Active Starting Points for Next-Generation Antimalarials” (ACS Infect Dis, 2020).

About 8,600 (12%) of roughly 69,000 compounds showed an effect of 50% or more. The list comes from a sample in which strong results are over-represented; it also holds similar structures and randomly drawn compounds.

This experiment has as its system Plasmodium berghei. The experiment is described as follows: Screen against P. berghei liver stage (PbLuc), transformed with Luciferase, at 10uM. Format: functional, HepG2. Conditions: tested at 10 uM.
For the compound `CC(=O)N1CCC2(CCN(Cc3ccc(Cl)c(C(F)(F)F)c3)CC2)C1`, the INHIBITION worked out at 73%.
To `Cn1nc(C(=O)N2CCSCC2)cc1NC(=O)c1ccccc1` belongs 7.39%; to `Cc1cc(-c2ccc(=O)n(C3CCN(S(=O)(=O)N(C)C)CC3)n2)c(C)o1`, -25.3%; to `Cn1cc(NC(=O)c2cc3c(s2)CCCC3)cn1`, -179%.
On to `CC(C#N)CSc1ccccc1NCC(=O)Nc1ccccc1` (stereo not drawn), for which the INHIBITION is recorded as 26.5%.
Turning to `CC(Cn1ccnc1)NC(=O)N1CCN(Cc2cccs2)CC1` (stereo not drawn), the INHIBITION is 49.1%.
As to `CC(C(=O)N1CCCN(Cc2ccc(C#N)cc2)CC1)n1cncn1` (stereo not drawn), the INHIBITION is on record as 27.65%.
Consider `OC1(CN2CCCC2)COCCN(c2ncnc3[nH]ccc23)C1` (stereo not drawn), for which the INHIBITION was 19.3%.
With `Cc1cnc(N2CCC3(CCN(CC4CCCC4)C3=O)CC2)nc1`, the INHIBITION is given as -9.74%.
As for `Cc1nc(N2CCC(C)CC2)ncc1-c1cc(O)nc(N2CCCC2)n1`, the INHIBITION came out at 53.2%.
As to `CO[C@H]1CN(C(=O)c2ccc(-c3ccccc3)[nH]2)CC[C@H]1N`, the INHIBITION came to -22.4%.
As to `CN1N=C(C(=O)N2CCCC(n3ccnc3)C2)CCC1=O` (stereo not drawn), the INHIBITION came out at 21.6%.
As for `CCN1CCOCC12CCN(C(=O)Cc1ccccc1)CC2`, the INHIBITION is 28.7%.
Consider `COc1ccc2c(c1)C(=O)NC1(CC2)CCN(Cc2ccc(F)cc2)C1` (stereo not drawn), for which the INHIBITION was determined as 13.621%.
To `Fc1ccc(-c2nc(CN3CCn4c(nnc4C4CC4)C3)co2)cc1` belongs -21.7%; to `COC(=O)C(C)(C)NC(=O)c1cnc(Cc2ccc(F)cc2)s1`, 92.8%.
On to `CN(C)C(=O)CN1CCC2(CCCN(Cc3ccoc3)C2)C1=O` (stereo not drawn), for which the INHIBITION turned out to be 53.9%.
To `O=C(c1cccc(Oc2ccccc2)c1)N1CCCC(O)(CO)CC1` (stereo not drawn) belongs 16.1%; to `CS(=O)(=O)N1C[C@H]2CC[C@@H](C1)N(Cc1ccsc1)C2`, 10.2%; to `Cc1ccc(OCc2ccc(C(=O)O)s2)cc1C`, -32.9%.
As for `CC(C)N(CCNCc1ccc(C#N)cc1)C1CC1`, the INHIBITION amounted to -8.45%.
`Cc1noc(C)c1CN1CCO[C@H]2CN(Cc3cccc(F)c3)C[C@H]21`: the INHIBITION is given as 62.9%.
For the compound `Cc1nc2cc(C3CCN(Cc4cccc(F)c4F)C3)nn2c(O)c1C.O=C(O)CC(O)(CC(=O)O)C(=O)O` (stereo not drawn), the INHIBITION was 90.4%.
Consider `COCCCN(C)[C@@H]1c2ccccc2C2(CCNCC2)[C@H]1O`, for which the INHIBITION was 11.05%.
As to `O=C(c1nc(COc2ccc3c(c2)OCO3)no1)N1CCCC1`, the INHIBITION worked out at 13.4%.
Take `O=C1CCNC(=O)N1CC(=O)N1CCC1c1ccc(F)cc1` (stereo not drawn): the INHIBITION is reported as -14.5%.
Take `CC(=O)Nn1c(C)cc(CN2CCC(c3ccncc3)CC2)c1C`: the INHIBITION amounted to 28%.
With `NCc1cnn(-c2ccccc2C(=O)NCc2ccccn2)c1`, the INHIBITION turned out to be 53.2%.
For the compound `COCCC(=O)Nc1ccnc(Oc2ccccc2)c1`, the INHIBITION was found to be -30%.
Turning to `CCOc1ccccc1CC(=O)N1C[C@@H](C(=O)O)[C@H](c2ccncc2)C1`, the INHIBITION stood at -5.32%.
To `c1ncn(Cc2cnc3n2CCN(Cc2ccsc2)CC3)n1` belongs 37%; to `CCOC1CCN(CCc2nc(-c3cccc(Cl)c3)no2)CC1`, 46.3%.
Regarding `O=C(CSC1=NS(=O)(=O)c2cc(Cl)ccc2N1)c1ccccc1`, the INHIBITION amounted to 11.8%.
To `CCOCCCNC(=O)CN(c1cc(C)cc(C)c1)S(C)(=O)=O` belongs 34.2%.
Turning to `COCCc1noc(CN2CCCC2c2noc(C)n2)n1` (stereo not drawn), the INHIBITION turned out to be -5.32%.
As to `CC(O)CN1CCc2[nH]nc(C(c3ccccc3)c3ccccc3)c2C1` (stereo not drawn), the INHIBITION is reported as -12.1%.
On to `Cc1nc(C)c(CC(=O)Nc2nnc(C(C)C)s2)c(=O)[nH]1`, for which the INHIBITION stood at 25.75%.
Take `CC(C)Cc1noc(CN2CCOCC2C)n1` (stereo not drawn): the INHIBITION is recorded as 51%.
`CC(C)c1nn(C)c(N(C)C)c1CNCc1cccnc1`: the INHIBITION came out at -3.48%.
For `CNc1ncc(CN(C)Cc2cc(O)c3cc(C)cc(C)c3n2)cn1`, the INHIBITION was 35.5%.
Take `Cc1nc(C2CCN(C(=O)c3cscn3)CC2)c2sccn12`: the INHIBITION is listed as 17.4%.
To `Cc1cnn(CCNCC(=O)Nc2ccc(Cl)cn2)c1` belongs -106%; to `O=C(NCCCN1CCOCC1)c1ccn(COc2ccc(Br)cc2)n1`, 47.4%.
As to `CC(C)OCCSc1nnnn1C1CCOCC1`, the INHIBITION is listed as 26.9%.
With `COC(=O)C1CN(Cc2nc(C(C)(C)C)cs2)C[C@@H](C)O1` (stereo partly drawn), the INHIBITION is on record as 21.7%.
As to `Cc1nc(C)n(CC2CN(Cc3nccs3)Cc3nccn3C2)n1` (stereo not drawn), the INHIBITION was 8.03%.
`Cn1ccnc1Sc1ncc(C(=O)N2CCCCC2)cc1Cl`: the INHIBITION is recorded as 27.6%.
To `CC(NC(=O)NCCCn1cccn1)c1ccncc1` (stereo not drawn) belongs 36.3%; to `Cn1nnc2c1CCN(S(C)(=O)=O)C2COCc1ccccc1` (stereo not drawn), 53%.
Turning to `CCCNC(=O)CN1CCC(NC(=O)c2cc(CC)ccc2O)CC1`, the INHIBITION is reported as -23.15%.
To `Cc1nc(CSCCC(=O)NCc2ccc(-n3cncn3)nc2)cs1` belongs 16.8%.
For `COCCC1COC2(CCN(C(=O)c3ccccc3)CC2)C1` (stereo not drawn), the INHIBITION is 40.4%.
As to `Cc1ccc(CN2CCOC3(CCN(C(=O)N4CCCC4)CC3)C2)cc1`, the INHIBITION is 15.7%.
